# From PubChem
# UBC9 SUMO inh = inhibitors of human SUMOylation (UBC9); inhibition, % at 35 µM; P63279; actives 0.36% (n = 290,000); HTRF SUMOylation assay, SAE1/SAE2 + UBC9, in vitro; in the data active = inhibition above about 50%, passing the limit was not always enough
# NR3A LBD binder = modulates the human NR3A ligand-binding domain | Tm shift relative to glycine control, % at 25 µM | actives 2.5% (n = 340,000) | NR3A LBD differential scanning fluorimetry, Tm shift; 0% = protein alone, 100% = glycine-bound protein | AID 1259313;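 active = melting temperature shift of at least 10% of the positive control shift, at one fixed dose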
# sPLA2-III inh = Inhibits HGIII-sPLA2 liposome hydrolysis, primary screen; Q9NZ20; QFRET BODIPY PC-A2 liposome hydrolysis, fluorescence; inhibition, % at 12.2 µM; actives 0.56% (n = 370,000);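 active = inhibition above mean plus 3 SD of compounds lying within the high and low control bounds, cut at about 19% in these data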;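 also: 0% = median of test compound wells and 100% = no enzyme DMSO wells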
# Target sequence (Q9NZ20 whole entry, looked up): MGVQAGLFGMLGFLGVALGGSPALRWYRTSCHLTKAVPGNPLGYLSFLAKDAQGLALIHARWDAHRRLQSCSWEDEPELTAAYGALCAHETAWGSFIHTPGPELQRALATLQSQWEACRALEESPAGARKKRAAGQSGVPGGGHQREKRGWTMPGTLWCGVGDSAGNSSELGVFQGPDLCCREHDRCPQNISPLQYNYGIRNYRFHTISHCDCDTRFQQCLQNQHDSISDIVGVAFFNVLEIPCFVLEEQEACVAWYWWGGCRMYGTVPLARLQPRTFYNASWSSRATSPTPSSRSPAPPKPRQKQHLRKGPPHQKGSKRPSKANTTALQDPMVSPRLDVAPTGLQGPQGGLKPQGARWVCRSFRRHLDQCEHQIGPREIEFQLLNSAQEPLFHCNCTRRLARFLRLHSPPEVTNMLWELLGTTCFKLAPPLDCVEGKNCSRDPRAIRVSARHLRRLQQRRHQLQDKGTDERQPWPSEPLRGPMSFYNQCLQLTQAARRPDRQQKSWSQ
# UBC13 polyUb = blocks human UBC13 polyubiquitin chain formation; inhibition, % at 20 µM; AID 485273; actives 0.47% (n = 330,000); P61088; TR-FRET; in the data active = inhibition above about 45%, passing the limit was not always enough
# Target sequence (P61088 whole entry, looked up): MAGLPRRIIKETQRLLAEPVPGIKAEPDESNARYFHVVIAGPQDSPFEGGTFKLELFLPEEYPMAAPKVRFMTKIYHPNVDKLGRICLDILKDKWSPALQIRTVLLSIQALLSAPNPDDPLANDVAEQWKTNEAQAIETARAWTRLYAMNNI
# sPLA2 confirm = human GIII-sPLA2 inhibition, confirmation | shares compounds with sPLA2-III inh | recombinant hGIII-sPLA2, BODIPY PC-A2 QFRET fluorescence | inhibition, % at 12.2 µM | actives 34% (n = 2,000) | AID 743280;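 active = mean inhibition across triplicates above the hit cutoff set in the earlier primary screen, cut at about 19% in these data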;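 also: 0% = enzyme with DMSO and 100% = DMSO wells lacking enzyme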
# BODIPY interf = counter-screen for HGIII-sPLA2 inhibitors: 535nm fluorescence interference. shares compounds with sPLA2-III inh. BODIPY FL product fluorescence interference, QFRET. inhibition, % at 12.2 µM. actives 8.5% (n = 2,000). AID 743282;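 active = average inhibition above the solvent-only control mean plus 3 SD, cut at about 6% in these data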;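 also: 0% = DMSO with substrate plus product and 100% = DMSO with substrate alone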
# 535nm interf DR = interferes with 535nm fluorescence in dose response counter-screen. shares compounds with sPLA2-III inh. BODIPY FL product fluorescence interference, cell-free. IC50, µM. 240 tested, under 10 active;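 active = IC50 at or below 10 µM; inactive = IC50 above 10 µM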
# Numbers without * were called inactive; ? = inconclusive; · = no result given; ! = not active in a repeat. Sampled rows, rich in hits. Any-hit rate of the full collection: about 3.3%.
SMILES,UBC9 SUMO inh,NR3A LBD binder,sPLA2-III inh,UBC13 polyUb,sPLA2 confirm,BODIPY interf,others
Cc1ccc(C)c(NC(=O)NNC(=O)c2cc3ccccc3cc2O)c1,32.2,1.7,22.3*,8.2,22.3*,2.7,
O=C(NC1CCCCN(Cc2cccc(Cl)c2)C1=O)C1CCCCC1 (stereo not given),·,·,6.7,·,·,·,
CCCCCCCCCn1c2c(c(=N)c3c1CCC3)CCCC2,2.8,-20.7,·,41.3,·,·,
Cc1ccc(NC(=O)/C=C/c2ccc([N+](=O)[O-])s2)cc1,30.1,-5.9,2.9,-1.1,·,·,
Cc1onc(-c2ccccc2)c1C(=O)NC(=S)NNC(=O)c1cc(-c2ccc(F)cc2)n[nH]1,-105.6,9.6,28.8*,3.8,41.5*,-15.8,
O=C(O)c1ccc(-n2nc(-c3ccccc3O)nc2-c2ccccc2O)cc1,·,·,-10.3,·,·,·,
CC(C)CN(C(=O)C1CCC1)c1c(N)n(Cc2ccccc2)c(=O)[nH]c1=O,·,-0.2,20.0*,13.0,1.8,-6.8,
Oc1ccc(Br)cc1/C=N/Nc1nc(N2CCCCC2)nc(N2CCOCC2)n1,26.0,-1.7,-4.2,-11.3,·,·,
c1ccc(CSc2ccc(-c3ccc4c(c3)OCO4)nn2)cc1,8.2,1.1,22.8*,4.3,1.5,-7.2,
Cc1cccc(/C=N/Nc2ccc3ccccc3n2)c1,-0.7,-10.2,22.6*,15.3,-20.2,-6.3,
OCCNc1ncnc2c1sc1nc(N3CCOCC3)c3c(c12)CCC3,30.5,-1.6,-2.2,12.5,·,·,
CC(C)Cc1c2c([nH]c(=S)c1C#N)CCCC2,7.7,2.6,20.3*,?,30.4*,2.4,535nm interf DR=>122
COC(=O)c1sc(C(C)(C)C)cc1CSc1ccccc1,12.3,1.5,21.1*,5.2,-20.7,-8.0,
CCN(C(=O)Cn1nnc(-c2ccncc2)n1)c1ccccc1,·,·,14.2,·,·,·,
Cc1cccc(NC(=S)NNC(=O)c2ccc(O)cc2O)c1C,-1.7,-13.9,41.6*,-10.5,33.5*,2.6,535nm interf DR=>122
CCOc1ccc(C(=O)Nc2nncs2)cc1OCC,0.3,-1.3,21.6*,3.0,-1.9,0.9,
N#Cc1ccc(OCC(=O)Nc2ccc(N3CCCC3)cc2)cc1,·,-0.3,21.2*,-13.2,15.2,-3.3,
N=C1C=CC(=C(c2ccc(N)cc2)c2ccc(N)cc2)C=C1,·,-3.0,21.4*,·,17.3,-1.0,
C=CCN(Cc1ccc(OC)cc1OC)C(C#CCCCC)c1ccccc1 (stereo not given),·,·,-0.7,·,·,·,
O=C(NNC(=S)Nc1ccccc1)c1ccc2ncccc2c1,-20.5,-2.5,24.0*,-0.4,30.2*,-2.9,535nm interf DR=>122
Cc1cc(C)cc(N(CC(=O)NC2CCC(C)CC2)S(=O)(=O)c2ccc(Br)s2)c1 (stereo not given),·,·,-1.4,·,·,·,
NS(=O)(=O)c1ccc(N/N=C2/CCCCC2C2CCCCC2)c([N+](=O)[O-])c1 (stereo not given),-36.1,0.3,-9.4,-28.8,·,·,
O=C(Cn1nc(-c2ccccc2)ccc1=O)NCCc1cccc(F)c1,·,·,-3.8,·,·,·,
O=S(=O)(/N=C(/Nc1cc(N2CCOCC2)ncn1)c1ccc(F)cc1)c1ccccc1,6.0,1.7,19.6*!,0.0,3.7,-5.7,
COc1cc2c(cc1OC)C1(C)N(CC2)C(C(C)=O)=NN1c1ccc(Cl)cc1 (stereo not given),20.9,-0.6,19.7*,10.6,9.3,-4.6,
SMILES,UBC9 SUMO inh,NR3A LBD binder,sPLA2-III inh,UBC13 polyUb,sPLA2 confirm,BODIPY interf,others
Cn1c(CBr)c(C(=O)c2ccc([N+](=O)[O-])cc2)c(=O)n(C)c1=O,39.5,0.2,22.1*,-6.8,5.0,-4.1,
Cc1ccc(CNC(=O)CSc2nc3[nH]ncc3c(=O)[nH]2)cc1,5.2,-2.2,19.4*,-6.9,-2.0,-4.7,
CC(C)N(Cc1cn(Cc2ccccc2)nn1)S(=O)(=O)c1ccccc1Br,·,·,-2.6,·,·,·,
O=C(NNC(=O)c1ccc2ccccc2c1O)c1ccccc1Cl,-23.9,-5.4,30.8*,-13.5,36.6*,2.7,535nm interf DR=>122
CCc1cc(C(=O)Cc2cnn(-c3ccccc3)c2)c(O)cc1O,11.0,-0.4,-39.5,8.8,·,·,
CCOC(=O)C1CCCN(S(=O)(=O)c2ccc3c(c2)CC(C)N3C(=O)C2CC2)C1 (stereo not given),-0.5,-1.2,5.2,0.0,·,·,
CCn1c(COc2ccc(Cl)cc2)nnc1SCC(=O)Nc1ccccc1-c1ccccc1,·,·,-23.0,·,·,·,
COc1ccc(-c2c(C(=O)c3ccccc3)[nH]c(N)c2C(=O)c2ccccc2)cc1OC,·,·,20.5*,·,8.8,-8.4,
COc1cc([N+](=O)[O-])c(OC)cc1SCc1n[nH]c(=S)n1-c1ccc(C)cc1,-45.9,11.9*,19.3*,-2.8,22.1*,5.4,
NC(=S)NNC(=O)C12CC3CC(CC(C3)C1)C2,-0.3,1.0,21.4*,6.3,8.5,-0.2,
CC(C)[C@H]1/C(=C/C2CC2)N2C(=O)C[C@@H](c3ccccc3)N=C2N1Cc1ccc2c(c1)OCO2,·,·,2.0,·,·,·,
CCOc1ccc(C(=O)Nc2nnc(C(C)C)s2)cc1OCC,-9.9,0.7,0.8,7.5,·,·,
CC(=O)c1cccc(Nc2ccc(-c3ccccc3F)nn2)c1,10.3,-12.3,2.4,15.8,·,·,
CCOC(=O)[C@]12CCCC3=C1N(CCC3)C(=O)[C@@H](CC(=O)NCCCN1CCCC1=O)C2,·,·,-0.9,·,·,·,
CNc1nc(=S)[nH]c2ccccc12,0.0,1.5,-1.9,-5.8,·,·,
COc1ccc2[nH]c(C(=O)N/N=C/c3ccccc3OC)cc2c1,12.5,5.8,0.3,-11.8,·,·,
O=C(N/N=C/c1ccc(COc2ccc(Br)cc2)o1)c1ccc2c(c1)OCO2,0.0,3.5,5.6,-10.5,·,·,
O=C(O)CNS(=O)(=O)Cc1ccccc1,12.9,1.7,20.5*,-6.9,5.1,-6.4,
COc1ccc(Cl)cc1C(=O)NNC(=O)c1cccc(S(=O)(=O)N(C)C)c1,-11.9,2.0,22.1*,-11.5,-8.0,-6.1,
Cc1cccc(C(=O)N2CCN(c3ccc([N+](=O)[O-])c(N4CCOCC4)c3)CC2)c1,-20.8,-1.4,-3.2,-25.3,·,·,
O=C1c2ccccc2C(=O)N1CCSc1n[nH]c(=S)s1,13.3,2.5,19.7*,-6.8,24.5*,5.3,
CCN(CC)c1ccc(/C=C/c2cc(-c3ccccc3)c3ccccc3n2)cc1,5.4,0.5,25.4*,·,-21.8,4.7,
Cc1ccccc1N(C)C(=O)C1CCCN1S(=O)(=O)c1cccc2cccnc12 (stereo not given),·,·,10.1,·,·,·,
COc1ccc(CN2C(=O)N3Cc4ccc(C)cc4C3CS2(=O)=O)cc1 (stereo not given),·,·,8.4,·,·,·,
COc1ccc(-c2c(Cc3ccccc3)nc(NC(=O)c3ccccc3)n2Cc2ccc(OC)cc2OC)cc1,·,·,8.1,·,·,·,
Cc1ccc2c(c1)C(CS(=O)(=O)NCCc1ccccc1)NC2 (stereo not given),·,·,-0.4,·,·,·,
